Source: PubChem BioAssay
Activity calls are given as the source filed them. Unless noted, the rule behind the calls is not given here.

How the values were obtained:
[1] = resazurin metabolic signal in HepG2 cells – cell-based, resazurin fluorescence, 24 h, PK04 Diversity Set, profiling panel (AID 1172); details: HepG2 viability, higher = more signal
[2] = budding yeast growth changes without added modifier – OD600, strain BY4716, 24 h, basal condition, primary screen (AID 1173); details: S. cerevisiae BY4716 growth, OD600, 24 h; higher = more signal, called active from +8 up or from −8 down
[3] = viability profiling in MM1S myeloma cells – cell-based, resazurin fluorescence, basal, 24 h, PK04 Diversity Set, profiling panel (AID 1174); details: higher = more signal, called active from +8 up or from −8 down;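 note: MM1S multiple myeloma cell line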
[4] = biological target: Dihydroorotate dehydrogenase (quinone), mitochondrial (Plasmodium falciparum (isolate 3D7)) (UniProt Q08210); assay: inhibition of P. falciparum DHODH – biochemical, C-terminal His tag, absorbance 600 nm, primary screen (AID 1175); details: PfDHODH enzyme, DCIP absorbance 600 nm; higher = more signal, called active from +8 up or from −8 down;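 note: recombinant parasite enzyme with a five histidine tag at its C terminus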
Chain of Dihydroorotate dehydrogenase (quinone), mitochondrial (Plasmodium falciparum (isolate 3D7)) (Q08210 whole entry, looked up): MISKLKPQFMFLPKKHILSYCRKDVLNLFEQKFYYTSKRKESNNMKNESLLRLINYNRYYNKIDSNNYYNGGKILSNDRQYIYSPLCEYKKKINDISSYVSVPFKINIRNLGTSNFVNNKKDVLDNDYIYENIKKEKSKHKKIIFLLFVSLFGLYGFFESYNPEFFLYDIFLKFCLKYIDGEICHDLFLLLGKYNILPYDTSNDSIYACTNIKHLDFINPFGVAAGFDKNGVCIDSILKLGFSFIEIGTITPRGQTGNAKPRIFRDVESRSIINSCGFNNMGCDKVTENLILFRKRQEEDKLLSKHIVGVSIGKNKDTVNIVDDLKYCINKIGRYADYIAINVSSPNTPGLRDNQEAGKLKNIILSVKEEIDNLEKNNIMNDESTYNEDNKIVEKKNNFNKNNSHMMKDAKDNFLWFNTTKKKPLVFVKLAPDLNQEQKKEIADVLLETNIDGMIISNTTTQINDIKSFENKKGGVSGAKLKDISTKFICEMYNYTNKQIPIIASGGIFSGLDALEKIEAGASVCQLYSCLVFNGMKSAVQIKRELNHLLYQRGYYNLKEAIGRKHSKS

[5] = inhibition of PAO1 biofilm formation – strain PAO1, LB-PBS medium, absorbance 600 nm, primary screen (AID 1176); details: P. aeruginosa PAO1 growth/biofilm, A600, 12 h; higher = more signal
[6] = growth modulation of vineyard yeast isolate – strain RM11-1a, OD600, basal, 24 h, primary screen (AID 1177);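 note: cultures grown under basal conditions with no added stressor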; details: S. cerevisiae RM11-1a growth, OD600, 24 h; higher = more signal, called active from +8 up or from −8 down
[7] = growth of efflux-deficient E. coli DRC39 – strain DRC39, OD650, 24 h, E. coli filamentation inducers, primary screen (AID 1178);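 note: growth measured as culture turbidity by optical density at 650 nm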; details: E. coli DRC39 acrAB, higher = more signal, called active from +8 up or from −8 down
[8] = growth of efflux-deficient E. coli DRC39 – strain DRC39, OD650, 48 h, E. coli filamentation inducers, primary screen (AID 1179);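 note: screen aims at cell division blockers that make cells filament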; details: E. coli DRC39 delta-acrAB growth, higher = more signal, called active from +8 up or from −8 down
[9] = viability profiling in RPMI8226 myeloma cells – cell-based, resazurin fluorescence, basal, 24 h, PK04 Diversity Set, profiling panel (AID 1180); details: higher = more signal;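 note: RPMI8826 multiple myeloma cell line at 5000 cells per well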
[10] = biological target: E3 ubiquitin-protein ligase XIAP (Homo sapiens) (UniProt P98170); assay: small molecules binding XIAP protein – biophysical, small-molecule microarray, fluorescence 635 nm, primary screen (AID 1181); details: higher = more signal;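 note: score merges 667 nm emission and signal to noise over triplicate slides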
Chain of E3 ubiquitin-protein ligase XIAP (Homo sapiens) (P98170 whole entry, looked up, the tested form may be a part): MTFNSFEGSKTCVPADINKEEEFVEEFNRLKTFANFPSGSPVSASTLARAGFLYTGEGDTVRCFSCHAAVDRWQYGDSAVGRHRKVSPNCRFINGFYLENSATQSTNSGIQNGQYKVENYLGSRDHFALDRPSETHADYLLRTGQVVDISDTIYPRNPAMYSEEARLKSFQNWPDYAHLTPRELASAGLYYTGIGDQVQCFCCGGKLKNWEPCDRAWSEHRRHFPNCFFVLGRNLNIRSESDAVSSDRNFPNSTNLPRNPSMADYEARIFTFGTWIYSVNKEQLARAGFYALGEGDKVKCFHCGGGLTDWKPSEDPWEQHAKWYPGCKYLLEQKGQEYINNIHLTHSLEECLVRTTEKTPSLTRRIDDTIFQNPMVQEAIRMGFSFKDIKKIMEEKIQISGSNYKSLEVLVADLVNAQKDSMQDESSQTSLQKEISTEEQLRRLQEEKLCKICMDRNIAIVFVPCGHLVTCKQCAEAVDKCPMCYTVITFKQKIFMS

[11] = tested on: XIP peptide (Xip251-270) binding; assay: XIP fragment 251-270 binding compounds – biochemical, small-molecule microarray, fluorescence 635/667 nm, 0.1 µg/mL protein, primary screen (AID 1182); details: fluorescent protein binding, 635 nm, higher = more signal, called active from +8 up or from −8 down
XIP peptide (Xip251-270) = assay: compounds binding XIP fragment 251-270 – biochemical, small-molecule microarray, fluorescence 635/667 nm, 0.5 µg/mL protein, primary screen (AID 1183); details: fluorescence 635 nm, higher = more signal
[12] = blood-stage malaria parasite viability loss – strain 3D7, DAPI fluorescence, 100 nL, primary screen (AID 1184);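 note: parasites grown inside human red blood cells in medium with human serum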; details: P. falciparum 3D7 growth, 3 d, higher = more signal
[13] = biological target: Homeobox protein Hox-A13 (Mus musculus) (UniProt Q62424); assay: disruptors of Hoxa13 oligonucleotide interaction – biochemical, fluorescence polarization, labeled oligonucleotide, primary screen (AID 1185); details: Hoxa13:DNA binding, 15 min, higher = more signal, called active from +8 up or from −8 down
Chain of Homeobox protein Hox-A13 (Mus musculus) (Q62424 whole entry, looked up): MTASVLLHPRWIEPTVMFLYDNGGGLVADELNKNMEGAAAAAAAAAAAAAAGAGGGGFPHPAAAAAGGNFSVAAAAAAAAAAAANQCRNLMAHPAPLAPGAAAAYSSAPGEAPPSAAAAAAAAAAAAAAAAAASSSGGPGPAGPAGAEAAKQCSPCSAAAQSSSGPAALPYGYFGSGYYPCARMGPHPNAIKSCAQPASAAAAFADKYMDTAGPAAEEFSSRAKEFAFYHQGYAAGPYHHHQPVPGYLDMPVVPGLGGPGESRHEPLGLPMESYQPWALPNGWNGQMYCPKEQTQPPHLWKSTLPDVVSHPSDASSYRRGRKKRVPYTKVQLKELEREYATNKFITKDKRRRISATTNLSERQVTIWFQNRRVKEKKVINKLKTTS

For `CCN1C(=O)[C@H]2[C@H]3[C@H](O)[C@H](O)CC(=NOC(C)CN4CCCCc5nc(C)c(C)cc54)[C@@H]3CC[C@H]2C1=O` (stereo not given in full), the z-score [1] was -1.3, the z-score [2] was -0.0913 (inactive) and the z-score [3] was -0.669 (inactive). The composite z-score [4] was 0.301 (inactive), the z-score [5] was -0.418 (inactive) and the z-score [6] was 0.002 (inactive). For the same molecule, the z-score [7] was 0.538 (inactive), the z-score [8] was 1.2 (inactive) and the z-score [9] was -0.889. For the same molecule, the composite z-score [10] was -0.211, the composite z-score [11] was 0.746 (inactive) and the composite z-score (XIP peptide (Xip251-270)) was 0.196. For the same molecule, the z-score [12] was 0.0706 and the z-score [13] was -1.48 (inactive).
For `C=CC[C@@H]1C=C[C@H](ON=Cc2ccc(C(=O)N3[C@H](c4ccc(C)cc4)[C@@H](C)CC[C@H]3C(=O)OC)cc2)[C@@H](CO)O1`, the z-score [1] was 0.456, the z-score [2] was -0.0957 (inactive) and the z-score [3] was -0.435 (inactive). The composite z-score [4] was 0.16 (inactive), the z-score [5] was 0.547 (inactive) and the z-score [6] was 0.674 (inactive). The z-score [7] was 0.442 (inactive), the z-score [8] was 0.226 (inactive) and the z-score [9] was 0.0719. For the same molecule, the composite z-score [10] was -0.16, the composite z-score [11] was -0.27 (inactive) and the composite z-score (XIP peptide (Xip251-270)) was 0.379. The z-score [12] was 0.495 and the z-score [13] was -6.28 (inactive).
With `CC(CCN1CCc2nc(-c3ccccc3)c(-c3ccccc3)cc2C1)=NOC[C@@H](C)[C@H](OCc1ccccc1)C(C)C` the z-score [1] was -1.12, the z-score [2] was -2.01 (inactive) and the z-score [3] was 0.504 (inactive). For the same molecule, the composite z-score [4] was 0.928 (inactive), the z-score [5] was -0.315 (inactive) and the z-score [6] was 0.0117 (inactive). The z-score [7] was -1.23 (inactive), the z-score [8] was -0.936 (inactive) and the z-score [9] was 0.64. For the same molecule, the composite z-score [10] was -0.04, the composite z-score [11] was 2.56 (inactive) and the composite z-score (XIP peptide (Xip251-270)) was -0.445. The z-score [12] was -0.784 and the z-score [13] was -0.978 (inactive).
For `CO[C@H]1COC(=O)[C@@H]2CCCN2C(=O)[C@@H](C)COC(=O)CC=C[C@@H]1C`, the z-score [1] was 0.264, the z-score [2] was -0.0361 (inactive) and the z-score [3] was 0.285 (inactive). For the same molecule, the composite z-score [4] was -1.95 (inactive), the z-score [5] was -0.725 (inactive) and the z-score [6] was 0.023 (inactive). For the same molecule, the z-score [7] was 0.488 (inactive), the z-score [8] was 0.362 (inactive) and the z-score [9] was 0.0409. For the same molecule, the composite z-score [10] was 0.285, the composite z-score [11] was -0.0014 (inactive) and the composite z-score (XIP peptide (Xip251-270)) was 0.371. The z-score [12] was 1.2 and the z-score [13] was -0.54 (inactive).
In the case of `COC(=O)[C@H](C)NC(=O)CCC1CC(OC(=O)NCCc2ccc(F)cc2)CC2(CCCC(COC(=O)NCC(c3ccccc3)c3ccccc3)O2)O1` (stereo not given in full), the z-score [1] is reported as 0.725, the z-score [2] is reported as 0.718 (inactive) and the z-score [3] is reported as 0.476 (inactive). The composite z-score [4] was -0.216 (inactive), the z-score [5] was 0.0251 (inactive) and the z-score [6] was 1.31 (inactive). The z-score [7] was 1.06 (inactive), the z-score [8] was 0.706 (inactive) and the z-score [9] was 0.809. The composite z-score [10] was -0.323, the composite z-score [11] was 0.477 (inactive) and the composite z-score (XIP peptide (Xip251-270)) was 0.577. For the same molecule, the z-score [12] was -1.32 and the z-score [13] was -4.47 (inactive).
With `COC(=O)[C@@H]1CC[C@H](C)[C@@H](c2ccc(C)cc2)N1C(=O)c1ccc(C=NOC(C)CN2CCCCc3nc(C)c(C)cc32)cc1` (stereo not given in full) the z-score [1] was 1.03, the z-score [2] was -0.104 (inactive) and the z-score [3] was -0.725 (inactive). For the same molecule, the composite z-score [4] was 0.613 (inactive), the z-score [5] was 0.642 (inactive) and the z-score [6] was 0.984 (inactive). The z-score [7] was 0.419 (inactive), the z-score [8] was -0.27 (inactive) and the z-score [9] was -0.0629. The composite z-score [10] was 0.147, the composite z-score [11] was -0.206 (inactive) and the composite z-score (XIP peptide (Xip251-270)) was 0.51. The z-score [12] was -1.76 and the z-score [13] was -3.03 (inactive).
In the case of `CC1(C)OCC(C(O)C2=CCCCC2=O)CO1` (stereo not given), the z-score [1] is reported as -0.786, the z-score [2] is reported as -0.124 (inactive) and the z-score [3] is reported as 0.665 (inactive). For the same molecule, the composite z-score [4] was 0.523 (inactive), the z-score [5] was 1.49 (inactive) and the z-score [6] was 0.205 (inactive). The z-score [7] was -0.85 (inactive), the z-score [8] was -2.63 (inactive) and the z-score [9] was 0.297. The composite z-score [10] was -0.294, the composite z-score [11] was 0.563 (inactive) and the composite z-score (XIP peptide (Xip251-270)) was 0.446. The z-score [12] was -0.831 and the z-score [13] was -2.61 (inactive).
In the case of `O=C1[C@H]2[C@H]3[C@H](O)[C@H](O)CC(=NOCc4ccccc4)[C@@H]3CC[C@H]2C(=O)N1Cc1ccccc1`, the z-score [1] is reported as 1.38, the z-score [2] is reported as -0.148 (inactive) and the z-score [3] is reported as 0.85 (inactive). The composite z-score [4] was -0.0807 (inactive), the z-score [5] was -0.377 (inactive) and the z-score [6] was -0.118 (inactive). For the same molecule, the z-score [7] was 0.16 (inactive), the z-score [8] was 0.71 (inactive) and the z-score [9] was 1.17. For the same molecule, the composite z-score [10] was 0.0512, the composite z-score [11] was -0.22 (inactive) and the composite z-score (XIP peptide (Xip251-270)) was -0.0597. For the same molecule, the z-score [12] was 0.0087 and the z-score [13] was -0.38 (inactive).
With `Cc1cc2c(c(=O)o1)[C@H](O)[C@H]1O[C@H]1C2=O` the z-score [1] was 0.145, the z-score [2] was -2 (inactive) and the z-score [3] was -1.19 (inactive). The composite z-score [4] was 0.44 (inactive), the z-score [5] was -0.282 (inactive) and the z-score [6] was -0.627 (inactive). The z-score [7] was -0.973 (inactive), the z-score [8] was -0.662 (inactive) and the z-score [9] was -0.764. The composite z-score [10] was -0.176, the composite z-score [11] was 0.326 (inactive) and the composite z-score (XIP peptide (Xip251-270)) was -0.311. For the same molecule, the z-score [12] was -0.811 and the z-score [13] was -4.87 (inactive).
In the case of `CCOC(=O)CCN1C(=O)[C@H]2[C@H]3[C@H](O)[C@H](O)CC(=NOCc4ccccc4)[C@@H]3CC[C@H]2C1=O`, the z-score [1] is reported as -0.0233, the z-score [2] is reported as -0.949 (inactive) and the z-score [3] is reported as -0.406 (inactive). The composite z-score [4] was 0.404 (inactive), the z-score [5] was 0.683 (inactive) and the z-score [6] was -0.172 (inactive). For the same molecule, the z-score [7] was -0.852 (inactive), the z-score [8] was -0.599 (inactive) and the z-score [9] was -0.103. For the same molecule, the composite z-score [10] was 0.0455, the composite z-score [11] was 0.204 (inactive) and the composite z-score (XIP peptide (Xip251-270)) was 0.635. The z-score [12] was 0.226 and the z-score [13] was -4.34 (inactive).
